Screening data: PubChem, Broad Institute
STK33 kin inh = inhibitors of human STK33 kinase; ADP-Glo luminescence, MBP substrate; Q9BYT3; 0.44% of 27,000 active; inhibition, % at 12.5 µM; in the data active means inhibition above about 20%
Target sequence (Q9BYT3 whole entry, looked up): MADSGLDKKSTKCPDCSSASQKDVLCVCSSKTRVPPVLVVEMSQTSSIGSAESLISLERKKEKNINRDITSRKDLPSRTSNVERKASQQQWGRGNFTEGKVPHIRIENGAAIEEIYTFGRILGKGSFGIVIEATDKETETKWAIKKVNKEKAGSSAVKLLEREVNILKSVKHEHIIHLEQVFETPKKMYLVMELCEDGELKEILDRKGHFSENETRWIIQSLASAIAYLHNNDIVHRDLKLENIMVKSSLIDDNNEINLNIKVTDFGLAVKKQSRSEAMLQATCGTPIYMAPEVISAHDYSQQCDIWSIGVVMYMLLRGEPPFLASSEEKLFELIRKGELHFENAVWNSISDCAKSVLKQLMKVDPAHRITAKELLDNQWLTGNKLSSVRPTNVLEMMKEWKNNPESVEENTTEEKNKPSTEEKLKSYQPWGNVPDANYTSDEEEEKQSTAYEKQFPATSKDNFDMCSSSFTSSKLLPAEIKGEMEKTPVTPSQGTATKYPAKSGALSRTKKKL
NOMO-1 viab = STK33 inhibitor candidate reducing NOMO-1 cell viability; NOMO-1 AML viability, CellTiter-Glo luminescence, 72 h; inhibition, % (no concentration beside the values); 7.5% of 37,000 active; in the data active means inhibition above about 80%
PD-1 reverse act = reversal of PD-1 mediated T-cell inhibition. 29,000 tested, under 10 active. activation, % (concentration not given with the values). primary human CD4 T cells, PD-L1 beads, CellTiter-Glo 96 h. AID 2316; call rule not given here;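 further: 0% = median vehicle wells and 100% = positive control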
* marks the source's active call; other numbers are inactive results; . = no result given. Only a selection was taken, and hits are over-represented in it overall.

SMILES	STK33 kin inh	NOMO-1 viab	PD-1 reverse act
C[C@H]1CN([C@@H](C)CO)C(=O)CCCn2cc(nn2)CO[C@H]1CN(C)C(=O)Oc1cccc2ccccc12	1.3	.	.
O=c1c2ccccc2nc(CSc2ccccn2)n1-c1cccc(C(F)(F)F)c1	-6.6	15.9	0.5
CCC[C@H]1C[C@H]2OC(=O)c3c(cc(OC)c(OC)c3O)[C@H]2O1	-6.5	14.2	1.8
CCCCCc1cc(O)c2c(c1)OC(C)(C)[C@@H]1CCC(C(=O)O)=CC21 (some centres undefined)	-1.9	20.3	9.3
COc1cc([C@@H]2c3cc4c(cc3[C@H](OC(C)=O)[C@H]3COC(=O)[C@@H]23)OCO4)cc(OC)c1OC	1.2	108.1*	.
CCOC(=O)c1c(NC(=O)C2C(C)(C)C2(C)C)sc2c1CCC2	0.5	14.9	-12.3
Oc1ccc2c3c1OC1[C@@H](O)CC[C@@]4(O)[C@@H](C2)N(CC2CCC2)CC[C@]314 (some centres undefined)	-0.7	3.3	.
COc1ccc2c(c1OC)C(=O)O[C@H]2[C@H]1c2cc3c(cc2CCN1C)OCO3	1.5	15.1	.
CC(=O)Oc1ccc(/C=C/c2cc(OC(C)=O)cc(OC(C)=O)c2)cc1	1.7	87.7*	.
O=C(O)C1C2CCC(O2)C1C(=O)NCCc1ccccc1 (centres undefined)	-1.7	68.5	-12.4
COc1cc2c3c(c1OC)-c1c(ccc(O)c1O)CC3N(C)CC2 (centres undefined)	4.2	34.6	-0.5
CCCSP(=O)(OCC)SCCC	1.9	-3.8	.
C[C@@H]1C(=O)O[C@H]2[C@H]1CC[C@@]1(C)C=CC(=O)[C@@]3(C)O[C@@]213	8.1	88.3*	-5.3
C/C=C(/C)C(=O)O[C@H]1C(C)=C2[C@H]([C@@H]1OC(=O)CCCCCCC)[C@@](C)(OC(C)=O)C[C@H](OC(=O)CCC)[C@@]1(O)[C@H]2OC(=O)[C@@]1(C)O	3.3	121.6*	.
CC(C)(O)CCC(=O)[C@](C)(O)[C@H]1[C@H](O)C[C@@]2(C)[C@@H]3CC=C4C(C=C(O[C@@H]5O[C@H](CO)[C@@H](O)[C@H](O)[C@H]5O)C(=O)C4(C)C)[C@]3(C)C(=O)C[C@]12C (some centres undefined)	-1.4	-10.1	1.1
CCC12CCCN3CCC4(c5ccc(OC)c(O)c5N(C(C)=O)C4CC1)C32 (centres undefined)	.	20.3	0.2
COc1cc2c(cc1O)CCNC2C (centres undefined)	3.6	-0.9	.
CC[C@H]1CN2CCc3cc(OC)c(OC)cc3[C@@H]2C[C@@H]1C[C@H]1NCCc2cc(O)c(OC)cc21	0.0	119.7*	.
CC1=C2C[C@H]3[C@@H](CC=C4C[C@@H](O)CC[C@@]43C)[C@@H]2CC[C@]12O[C@@H]1C[C@H](C)CN[C@H]1[C@H]2C	-1.8	55.0	.
CCCN1CCc2cccc3c2[C@H]1Cc1ccc(O)c(O)c1-3	4.9	113.1*	.
O=C(CCl)c1cc(Br)c(Br)s1	1.4	99.4*	-26.2
N[C@H]1C[C@@H]1c1ccccc1	-0.2	31.0	-0.4
CN(C)C(=O)Oc1ccnc(SCc2c(F)cccc2Cl)n1	.	67.8	0.6
C=CC1C[N+]2([O-])CCC1CC2C(O)c1ccnc2ccc(OC)cc12 (centres undefined)	-0.5	.	.
COc1cc(C2c3cc4c(cc3CC3COC(=O)C32)OCO4)cc(OC)c1OC (centres undefined)	-1.6	118.4*	-9.4
SMILES	STK33 kin inh	NOMO-1 viab	PD-1 reverse act
CO/C1=C/C(C)=C/[C@@H](C)[C@@H](O)[C@@H](C)C/C(C)=C/C=C\[C@H](OC)[C@@H]([C@@H](C)[C@@H](O)[C@H](C)[C@@]2(O)C[C@@H](O)[C@H](C)[C@@H](C(C)C)O2)OC1=O	2.1	142.4*	-33.1
C=C(C)c1cc2cc(C(C)=O)c(O)cc2o1	5.9	65.8	.
C/C=C(\C)C(=O)OC1C(C)=C2C(C1OC(=O)CCCCCCC)C(C)(OC(C)=O)CC(OC(=O)CCC)C1(O)C2OC(=O)C1(C)O (centres undefined)	-7.7	120.4*	-13.9
CCN(CC)P1(=O)OC(C)(C)CC1(C)O (centres undefined)	.	12.4	0.5
N#CC(O[C@@H]1O[C@H](CO[C@@H]2O[C@H](CO)[C@@H](O)[C@H](O)[C@H]2O)[C@@H](O)[C@H](O)[C@H]1O)c1ccccc1 (some centres undefined)	1.0	35.3	7.3
COc1cc([C@@H]2c3cc4c(cc3[C@@H](O)C3COC(=O)C32)OCO4)cc(OC)c1O (some centres undefined)	1.1	101.7*	.
C/C=C(\C)[C@H](O)[C@H](C)/C=C(C)/C=C/C/C(C)=C/Cc1[nH]c(OC)c(OC)c(=O)c1C	-12.0	98.6*	-8.4
C[C@@H](CO)NC(=O)C1C=C2c3cccc4[nH]cc(c34)C[C@H]2N(C)C1 (some centres undefined)	1.2	9.7	.
